The values below come from the OligoGym collection.

Some targets named below: GLP1R; GLIS2; GNAQ; GLRA3; GNAT1; GOLGA1; GNLY.
Common to all, as to test: pooled miR-30 sensor sort-seq; sequence = guide strand
Holding throughout (conditions): shRNA
Also: reference of the scale not given here.

In the assay with GLP1R, TTGCAGAACAAGTCTGTGGCAG had a sensor-assay potency score (higher = more potent) of 0.187.

In turn, TAGAAAGGCACTTAGAACCTGT showed a sensor-assay potency score (higher = more potent) with GLIS2 of 0.24.

In the case of TTTTGCAGCCACGAACTCCTTG, the sensor-assay potency score (higher = more potent) with GLP1R was 0.187.

As to ATCGTTGACATGGTCCACCAGG, in the assay with GLIS2, the sensor-assay potency score (higher = more potent) is -0.948.

On to TCGAACTCTAAGCACATCTTGT, for which the sensor-assay potency score (higher = more potent) in the assay with GNAQ was -0.759.

In the case of TAGGCTGTGAAGCTGAATCGGC, the sensor-assay potency score (higher = more potent) with GLRA3 was -0.0399.

As to TTCGAGATCTTGCACTGTCTGT, the sensor-assay potency score (higher = more potent) with GLRA3 was -0.307.

Consider TTTAAGAACAGAATAACCGAGG, for which the sensor-assay potency score (higher = more potent) in the assay with GNAQ was -0.0655.

TTTCACAGAAGAGTTTCCGTTC returned a sensor-assay potency score (higher = more potent) with GLIS2 of 0.4.

TAGCATTGAATTACAAATCAAG came in with a sensor-assay potency score (higher = more potent) with GLRA3 of -1.08.

The sequence TAGTTCATGTTGGAGTTCCTGG returned a sensor-assay potency score (higher = more potent) with GLP1R of -0.642.

Sequence TTTGATGTCTGTCTTGCACATG registered a sensor-assay potency score (higher = more potent) with GLP1R of -0.835.

The sequence TATCCTATTATTTTCCTTGCAC gave a sensor-assay potency score (higher = more potent) with GLP1R of 0.182.

Sequence TAGATCTCCTTCACGTCGCGCC showed a sensor-assay potency score (higher = more potent) with GNAT1 of -0.148.

For TATCACATGATCTCTCTGCTCT, in the assay with GOLGA1, the sensor-assay potency score (higher = more potent) worked out at 0.568.

TTTTGGTCAACAGGTCACCCTG yielded a sensor-assay potency score (higher = more potent) with GNLY of -1.53.

For TTTTGGACTATCGTCAGACAGG, the sensor-assay potency score (higher = more potent) with GNLY was -1.31.

For the sequence TACTCTTGCCACTCTCTCCTGT, the sensor-assay potency score (higher = more potent) in the assay with GNAQ was found to be 0.305.

TTCAGTTTTTGGACTATCGTCA had a sensor-assay potency score (higher = more potent) with GNLY of 0.462.

In the assay with GNAT1, TTTGACGTTCTGCGTGTCGGTG came in with a sensor-assay potency score (higher = more potent) of -0.514.

Sequence TTTACTTAGTTCCTGCTGCTGG showed a sensor-assay potency score (higher = more potent) with GOLGA1 of 0.484.

Sequence TATACACAACCTGAGGTCCTCA showed a sensor-assay potency score (higher = more potent) with GNLY of -0.844.

The sequence TTCTAATGCAATTTCAAGCTTC had a sensor-assay potency score (higher = more potent) in the assay with GOLGA1 of 0.23.

The sequence TTCTTTTCCAGCTCCCTGGAGT registered a sensor-assay potency score (higher = more potent) with GNAT1 of -0.257.

TTATCTTCTGCAAGTTTCGGAC gave a sensor-assay potency score (higher = more potent) in the assay with GOLGA1 of -0.221.

The sequence ATTGGAAACACTTCTCTGGGTG returned a sensor-assay potency score (higher = more potent) with GNLY of 0.184.

The sequence TATTTTACTTAGTTCCTGCTGC yielded a sensor-assay potency score (higher = more potent) with GOLGA1 of 0.934.

In the assay with GNAT1, TTGACGTTCTGCGTGTCGGTGG returned a sensor-assay potency score (higher = more potent) of 0.245.

TTGATAAACGTACTCTTGCCAC: in the assay with GNAQ, the sensor-assay potency score (higher = more potent) was -0.533.

In the assay with GNAT1, TTGAGTGTGGTCATGGCGCGTA returned a sensor-assay potency score (higher = more potent) of -0.473.
